Bioassay records deposited in PubChem BioAssay by National Center for Advancing Translational Sciences (NCATS).
Six1-Eya2 inh = qHTS Assay for Inhibitors of the Six1/Eya2 Interaction; Homeobox protein SIX1 (Homo sapiens) + Protein phosphatase EYA2 (Homo sapiens), …; AlphaScreen GST-Six1/His-Eya2 binding, biochemical; active compounds read low; activity change, % (no concentration beside the values); 0.56% of 360,000 active; AID 651725, 2012; in the data active = activity change below about -65%; inconclusive = mostly about -30% to -63%
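Six1/Eya2 binding was read as AlphaScreen signal after compounds were pinned into GST-Six1 plus His-tagged Eya2 (5X stock 250/500 nM) in pH 8.0 Tris/NaCl/TCEP buffer, beads added, then incubated 1 h, 37 C, dark.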
TDP1 block = qHTS Assay for Inhibitors of Tyrosyl-DNA Phosphodiesterase (TDP1); Tyrosyl-DNA phosphodiesterase 1 (Homo sapiens), Q9NUW8; recombinant TDP1, AlphaScreen DNA substrate cleavage; Potency, µM (doses to about 130 µM), without a hit: at the highest dose activity change, negative = inhibition, most hits filed as inhibitors; 0.28% of 350,000 active; note: potency is the fitted concentration of half-maximal effect; nearly all actives have a fitted effect of over 40% in size
Target sequence (Q9NUW8 whole entry, looked up): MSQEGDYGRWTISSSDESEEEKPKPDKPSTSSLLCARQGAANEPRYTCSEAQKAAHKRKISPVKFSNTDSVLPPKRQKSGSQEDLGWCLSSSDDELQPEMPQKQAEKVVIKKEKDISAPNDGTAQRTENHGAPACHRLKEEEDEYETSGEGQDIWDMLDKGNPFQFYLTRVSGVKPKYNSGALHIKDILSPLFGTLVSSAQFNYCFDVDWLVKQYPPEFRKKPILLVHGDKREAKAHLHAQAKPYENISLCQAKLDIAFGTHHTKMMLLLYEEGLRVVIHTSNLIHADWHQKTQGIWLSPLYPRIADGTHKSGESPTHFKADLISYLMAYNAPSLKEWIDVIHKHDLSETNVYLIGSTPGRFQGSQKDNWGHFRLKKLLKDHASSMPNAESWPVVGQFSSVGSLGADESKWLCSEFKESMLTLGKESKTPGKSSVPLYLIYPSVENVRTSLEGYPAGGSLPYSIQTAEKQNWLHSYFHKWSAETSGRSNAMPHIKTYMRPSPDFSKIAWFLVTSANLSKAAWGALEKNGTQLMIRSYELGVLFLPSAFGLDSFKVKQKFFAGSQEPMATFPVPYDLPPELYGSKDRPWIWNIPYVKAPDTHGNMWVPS
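Steps: enzyme plus compound, 15 min RT; add biotin/phosphotyrosine-FITC oligonucleotide (15 nM final), react 5 min; add donor/acceptor beads (10 ug/ml final), 10 min; read AlphaScreen. Tdp1 at 1 nM final.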
CtBP-E1A inh = qHTS Assay for Inhibitors of the CtBP/E1A Interaction; 0.49% of 340,000 active; AID 651724, 2012; AlphaScreen GST-E1A/His-CtBP binding, 1536-well; active compounds read low; CtBP / adenovirus E1A interaction (AlphaScreen); activity change, % (no concentration beside the values); in the data active = activity change below about -65%; inconclusive = mostly about -30% to -63%
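GST-E1A and His-tagged CtBP (125 nM each as 5X stock) were preincubated with pin-transferred compound for 2 h at 37 °C in the dark, then glutathione donor and nickel acceptor beads were added for 1 h before AlphaScreen reading.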
TDP1 cell noCPT = qHTS for Inhibitors of human tyrosyl-DNA phosphodiesterase 1 (TDP1): qHTS in cells in absence of CPT | DT40 Tdp1-/- hTDP1 cells, no CPT, ATP luminescence, 48 h | Potency, µM (titrated, usually from 46.2 µM), for inactives: at the highest dose activity change, negative = growth inhibition, usual class: inhibitors | 15% of 420,000 active | AID 686978, 2013; note: potency is the fitted concentration of half-maximal effect; nearly all actives have a fitted effect of over 55% in size
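Growth of hTDP1-complemented DT40 Tdp1-knockout cells is measured by ATP luminescence after at least 48 hr compound exposure at 37 °C, with DMSO substituting for the 20 nM CPT used in the parallel screen.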
DT40 TDP1 CPT = qHTS for Inhibitors of human tyrosyl-DNA phosphodiesterase 1 (TDP1): qHTS in cells in presence of CPT; Potency, µM (titrated, usually from 46.2 µM), without a hit: top-dose activity change, negative = growth inhibition, usual class: inhibitors; 12% of 420,000 active; AID 686979, 2013; chicken DT40 Tdp1-/-;hTDP1 cells + 20 nM CPT, ATP luminescence, 48 h; note: potency is the fitted concentration of half-maximal effect; nearly all actives have a fitted effect of over 55% in size
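Chicken DT40 Tdp1-/- cells complemented with human TDP1, 400 cells/well, exposed to compounds plus 20 nM camptothecin for at least 48 h at 37 C; viability read as ATP content by CellTiter-Glo luminescence.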
IL-1B inflam inh = qHTS for Inhibitors of Inflammasome Signaling: IL-1-beta AlphaLISA Primary Screen; 4.7% of 360,000 active; THP-1 LPS/ATP IL-1B secretion, AlphaLISA, 16 h; active compounds read low; activity change, % at 57.5 µM; in the data active = activity change below about -50%; inconclusive = mostly about -30% to -49%
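THP-1 cells pretreated 1 hr with compounds (up to 57.5 uM final), then stimulated with LPS (250 ng/mL final) plus ATP (1.25 mM final); secreted IL-1B measured by AlphaLISA after 16 hr, decreased signal indicating inhibition.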
* marks the source's active call; other numbers are inactive results; ? = inconclusive; . = no result shown. Sampled rows, rich in hits. Any-hit rate of the full collection: about 18%. Unless noted, calls come from the whole dose curve; as a rule, active = well fitted curve in the direction sought with a large enough effect; inconclusive = small, poorly fitted or top-dose-only effect, or another doubt; inactive = no such curve, though single readings can be large; an effect the other way counts as inactive or inconclusive. % is set by controls: 0 for no effect and ±100 for the full control effect.

SMILES	Six1-Eya2 inh	TDP1 block	CtBP-E1A inh	TDP1 cell noCPT	DT40 TDP1 CPT	IL-1B inflam inh
CCOc1cccc(CN2CCCC(N3CCc4ccccc4C3)C2)c1O (stereo not drawn)	-9.8	.	-2.5	?	-17.2%	-4.3
Cc1cc2nc(N3C(=O)CNC3=S)sc2cc1C	-0.6	-9.4%	-0.3	5.8µM*	?	-97.2*
CCOC(=O)c1[nH]c(C)c(CCC(=O)N2CCN(c3cc(Cl)ccc3C)CC2)c1C	.	10.8%	.	23.1µM*	?	.
O=C(Nc1ccc2c(c1)OCO2)C1Cc2c(-c3ccncc3)ccnc2O1 (stereo not drawn)	2.0	.	-0.9	?	-15.7%	-14.8
Cc1ccc(NS(=O)(=O)c2cc3c4c(cccc4c2)C(=O)NC3=O)cc1C	-15.0	11.4%	-14.9	8.2µM*	6.51µM*	-19.5
CCOc1ccccc1CNC(=O)CCc1cn(Cc2ccc(Cl)cc2)c2ccccc12	.	7.7%	.	16.4µM*	18.4µM*	.
CN=C1S/C(=C\c2ccc(O)c(Br)c2)C(=O)N1C	-0.3	.	-0.7	?	-21.9%	-0.7
CCOC(=O)C1CCN(C(=O)c2ccc(Br)o2)CC1	-0.1	-4.5%	2.1	-13.0%	-1.9%	11.3
CC1(C)CC2CC(C)(CN2S(=O)(=O)c2cccc(C(=O)OCC(N)=O)c2)C1 (stereo not drawn)	-3.5	.	9.6	?	-18.1%	7.7
CCn1c(SCC(=O)Nc2ccc(Cl)cc2)nc2nc3c(cc2c1=O)CCCC3	10.4	1.8%	-17.9	?	?	-64.0*
Cc1ccc(C)c(N2CCN(C(=O)C3CCN(c4nc(-c5ccc(C(C)C)cc5)no4)CC3)CC2)c1	.	0.0%	.	10.3µM*	?	.
O=C1CCCCc2cc(O)c(O)cc21	-0.1	.	4.7	?	?	16.1
CCN(c1cccc(C)c1)S(=O)(=O)c1cc(Br)cc2c1N(C(C)=O)C(C)C2 (stereo not drawn)	.	2.9%	.	20.6µM*	23.1µM*	.
Cc1ccc(S(=O)(=O)Nc2cccc3c2O[C@H](CN(C)C(=O)Nc2ccc(C(F)(F)F)cc2)[C@@H](C)CN([C@H](C)CO)C3=O)cc1	-8.7	2.4%	-0.1	?	16.4µM*	-10.6
CCOC(=O)C1CCN(C(=O)C2(NC(=O)NC3CCCCC3)CCCCC2)CC1	0.2	3.6%	9.1	-1.7%	-1.9%	21.1
O=C(NN1CCOCC1)c1c(-c2ccccc2)sc2ccccc12	7.8	-0.8%	5.5	4.5%	-0.3%	13.5
COc1ccc2nc(-c3ccccc3)cc(C(=O)N3CCC3)c2c1	-4.2	1.3%	.	16.4µM*	23.1µM*	-17.9
COc1ccc(CCNC(=O)CCc2cn(Cc3ccc(C)cc3)c3ccccc23)cc1OC	.	-2.6%	.	14.6µM*	13µM*	.
COc1cc(C2NC(=S)NC(c3ccccc3)=C2C(C)=O)cc(Cl)c1OCC(=O)O (stereo not drawn)	-1.8	-4.3%	-1.0	-7.1%	-11.3%	5.0
O=C(c1cccs1)N1CCN(S(=O)(=O)c2ccccc2)CC1	3.3	3.4%	-1.1	1.3%	-15.1%	15.3
CCCn1nc([N+](=O)[O-])c(C(C#N)c2nc3ccccc3o2)c(Cl)c1=O (stereo not drawn)	?	2.7%	-24.3	-24.5%	?	-82.0*
COC(=O)c1ccc(Cc2ccc(C(=O)OC)o2)o1	-3.7	0.0%	9.4	-5.2%	-14.4%	-4.0
CN(C)c1ccc(NC(=O)c2cc3c(=O)n4ccccc4nc3n2C)cc1	?	.	-19.2	14.6µM*	?	?
COc1ccc(NC(=O)CCCN2C(=O)CCn3nc(-c4cn(C)c5ccccc45)cc32)cc1	.	6.5%	.	18.4µM*	23.1µM*	.
COc1ccc(CCN2C(=O)CN(C3CCC(C)CC3)C(=O)C2c2ccc(OC(C)C)c(OC)c2)cc1OC (stereo not drawn)	.	7.0%	.	?	16.4µM*	.
SMILES	Six1-Eya2 inh	TDP1 block	CtBP-E1A inh	TDP1 cell noCPT	DT40 TDP1 CPT	IL-1B inflam inh
CCCC(c1nnnn1C(C)(C)C)N1CCN(c2ccccc2)CC1 (stereo not drawn)	-0.2	-1.2%	-11.4	?	5.7%	2.3
Cn1nc([N+](=O)[O-])c(C(C#N)c2ccccn2)c(Cl)c1=O (stereo not drawn)	-7.3	2.5%	.	3.66µM*	5.17µM*	-102.0*
Cn1c2ccccc2c2c(C(=O)N3CCN(C(=O)c4ccco4)CC3)cn(C3CCCCC3)c(=O)c21	-2.1	3.5%	-1.4	?	?	-24.1
CCOc1ccc(NC(=S)N(CCCN2CCCC2)Cc2cccn2Cc2ccc(Cl)cc2)cc1	-12.6	5.3%	-9.8	?	14.6µM*	-22.8
CCN(CC)c1ccc(-c2nn3c(-c4cccnc4)nnc3s2)cc1	-6.9	2.0%	-12.4	20.6µM*	18.4µM*	-6.4
CCOc1ccc(S(=O)(=O)n2nnc3ccccc32)cc1C(C)C	.	-2.2%	.	.	.	.
CCCn1c(=O)c2sccc2n2c(CCCC(=O)N3CCN(c4ccc(OC)cc4)CC3)nnc12	.	0.0%	.	?	?	.
CC1(C)CC(=O)N(CC(=O)O)c2ccccc2S1	6.1	0.0%	-0.5	-9.7%	-11.7%	24.1
COc1ccc(CNC(=O)c2ccc(Cn3c(=O)c4cccn4c4cccnc43)cc2)cc1OC	.	5.1%	.	-16.1%	4.0%	.
COc1ccc(-c2noc(CC(=O)N(C)c3ccccc3F)n2)cc1	.	-5.1%	.	?	-18.0%	.
COc1cc(C)c(Br)cc1S(=O)(=O)NCc1ccncc1	4.2	2.6%	8.5	9.2µM*	10.3µM*	21.9
Cn1ncc([N+](=O)[O-])c1C(=O)Nc1ccccc1C(=O)O	-7.1	.	6.3	10.3%	-18.0%	23.7
O=S(=O)(NC1CC2CCC1C2)c1ccc(Br)s1 (stereo not drawn)	-0.8	-2.2%	4.7	23.1µM*	?	9.7
CCc1ccc(CNC(=O)c2c3c(nc4ccccc24)C(=O)N(C2CCCCC2)C3)cc1	.	11.0%	.	16.4µM*	?	.
CC(=O)N(C(C)=O)N1C(=O)/C(=C/c2ccc(Cl)cc2)SC1=S	-10.5	8.4%	-21.6	?	?	0.0
